Only some compounds are listed: those with a hit (about 12% of all), similar ones and a draw of the others.
HP1b chromo inh = inhibitors of HP1-beta chromodomain binding to methylated histone tails. hit rate 0.56% among 390,000. AlphaScreen HP1-beta / biotin-H3K9me3 peptide binding. P83916. Potency, µM (highest dose often 114 µM), without a hit: at the top dose activity change, negative = inhibition, hits mostly inhibitors. AID 540317; also: nearly all actives have a fitted effect of over 70% in size
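HP1-beta protein (50 nM final) preincubated 30 min at room temperature with biotinylated H3(1-18)K9me3 peptide (50 nM) in PBS pH 7.4, 0.01% Tween-20, then compound added for 30 min. AlphaScreen streptavidin donor/nickel chelate acceptor beads (10 ug/mL final), 30 min dark, luminescence read.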
G9a block = G9a (human) methyltransferase inhibition; Q96KQ7; G9a H3K9 monomethylation, AlphaScreen, 2 h; Potency, µM (doses to about 102 µM), for the others: at the highest dose activity, negative = inhibition, actives largely listed as inhibitors; hit rate 8.8% among 350,000; AID 504332; also: % is scaled to controls: 0 for no effect and ±100 for the full control effect; nearly all actives have a fitted effect of over 75% in size
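Signal arises when biotinylated H3K9 peptide, once monomethylated, bridges streptavidin donor and antibody-captured acceptor beads. Enzyme at 20 nM was preincubated 15 min with test compounds; peptide 500 nM and SAM 20 uM then reacted for 2 h.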
JMJD2A Tudor = inhibitors of human JMJD2A Tudor domain; O75164; AlphaScreen JMJD2A-Tudor / H3K4me3 peptide binding; Potency, µM (top dose mostly 114 µM), without a hit: top-dose activity change, negative = inhibition, usual class: inhibitors; hit rate 4.4% among 390,000; AID 504339; also: % is scaled to controls: 0 for no effect and ±100 for the full control effect; nearly all actives have a fitted effect of over 50% in size
BAZ2B inh = inhibitors of human BAZ2B bromodomain | Q9UIF8 | AlphaScreen BAZ2B-H3K14Ac peptide displacement | Potency, µM (top dose mostly 114 µM), without a hit: at the top dose activity change, negative = inhibition, hits mostly inhibitors | hit rate 4.4% among 360,000 | AID 504333; also: % is scaled to controls: 0 for no effect and ±100 for the full control effect; nearly all actives have a fitted effect of over 60% in size
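BAZ2B (50 nM) with biotin-H3(5-23)K14Ac peptide (50 nM) in PBS pH 7.4, 0.01% Tween-20, preformed 30 min, then compound 30 min at room temperature; top concentration 110uM. AlphaScreen streptavidin donor/nickel chelate acceptor beads (10 ug/mL final), 20 min dark, signal read.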
Sfp PPTase inh = blocks B. subtilis Sfp PPTase activity. Potency, µM, for the others: largest response in the series, negative = inhibition, usual class: inhibitors. Q9F4F7. Biochemical Sfp PPTase activity, qHTS. AID 1490. hit rate 3.5% among 310,000;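 also: the enzyme is Sfp with the accession as filed and its product quenches rhodamine fluorescence; 0% = enzyme reaction without inhibitor and -100% = no enzyme wells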
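After 15 min at room temperature with compound, 15 nM Sfp received 5 uM rhodamine-CoA plus 12.5 uM BHQ-2-ybbR (50 mM Hepes pH 7.6, 10 mM MgCl2). Rate came from the fluorescence difference over 30 min, ex 525/em 598 nm.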
PLK1 PBD inh = blocks phosphopeptide binding to human PLK1 polo-box domain; P53350; Plk1 PBD binding of FITC phosphopeptide, fluorescence polarization; Potency, µM, for the others: max response, negative = inhibition, usual class: inhibitors; hit rate 2.8% among 360,000; AID 720504; also: series mostly up to about 57 µM; % is scaled to controls: 0 for no effect and ±100 for the full control effect; nearly all actives have a fitted effect of over 65% in size
Target sequence (P53350 whole entry, looked up, the tested form may be a part): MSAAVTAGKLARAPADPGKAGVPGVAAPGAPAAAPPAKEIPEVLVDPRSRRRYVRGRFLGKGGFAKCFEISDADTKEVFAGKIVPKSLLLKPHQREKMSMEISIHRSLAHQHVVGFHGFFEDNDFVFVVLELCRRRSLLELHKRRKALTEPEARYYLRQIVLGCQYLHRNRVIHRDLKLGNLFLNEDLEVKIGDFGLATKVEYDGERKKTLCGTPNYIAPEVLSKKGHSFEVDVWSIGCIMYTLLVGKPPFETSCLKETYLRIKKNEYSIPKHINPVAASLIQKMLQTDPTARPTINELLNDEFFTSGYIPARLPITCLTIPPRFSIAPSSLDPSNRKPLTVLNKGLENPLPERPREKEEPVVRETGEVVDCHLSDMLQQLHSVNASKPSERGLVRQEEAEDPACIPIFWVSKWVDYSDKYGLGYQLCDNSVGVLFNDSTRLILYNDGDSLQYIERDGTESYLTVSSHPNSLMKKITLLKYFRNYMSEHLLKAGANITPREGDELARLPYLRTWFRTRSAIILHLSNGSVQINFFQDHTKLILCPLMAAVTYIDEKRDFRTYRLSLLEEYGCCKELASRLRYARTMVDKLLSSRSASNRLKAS
* hit, by the source's call; ? = inconclusive; · = not tested or not shown; [ ] = remark or other dose. Calls follow the shape of the dose curve; as a rule, active = well fitted curve in the direction sought with a large enough effect; inconclusive = small, poorly fitted or top-dose-only effect, or another doubt; inactive = no such curve, though single readings can be large; an effect the other way counts as inactive or inconclusive. Potency is read from the fitted curve at half-maximal effect.

SMILES | HP1b chromo inh | G9a block | JMJD2A Tudor | BAZ2B inh | Sfp PPTase inh | PLK1 PBD inh
CC(C)(C)OC(=O)NCCCCCNC(=O)c1[nH]cnc1C(=O)Nc1cccc(Cl)c1 | 34% | -2%[0.501 µM] | -20% | 12% | · | -6%
COCC(COS(N)(=O)=O)C(C)C (configuration not stated) | 44% | · | -6% | -1% | 4% | -1%
Cc1c2ccccc2c(CSC(=N)N)c2ccccc12 | · | · | · | · | 45µM* | ·
CS(=O)(=O)N1CCC[C@@]2(CCN(C(=O)Nc3ccccc3)C2)C1 | · | 6%[12.7 µM] | · | · | -3% | ·
O=S(=O)(c1ccccc1)N1CCN(c2nccc(-c3cccs3)n2)CC1 | · | · | -5% | · | · | ·
CC1CC(=O)C2=C(C1)Nc1ccccc1SC2c1ccc(F)cc1 (configuration not stated) | 36% | 1%[59 µM] | -11% | -26% | 1% | 3%
COc1cc(OC)cc(C(=O)Nc2ccc(Nc3ccccc3)cc2)c1 | -26% | 35µM* | ? | 25µM* | 6% | -3%
O=C(NN1C(=O)/C(=C\c2ccc(O)c([N+](=O)[O-])c2)SC1=S)c1ccccc1Cl | -32% | 4µM* | 56µM* | 40µM* | -4% | -16%
CC1CCCN(C(=O)c2ccc(NC(=O)CC3SC(N4CCCC4)=NC3=O)cc2)C1 (configuration not stated) | 15% | -5% | -16% | 5% | · | -7%
CCOC(=O)c1c(C)[nH]sc1=S | ? | 3.5µM* | 25µM* | -3% | ? | ?
C/C=C\C=C\C(=O)Nc1cccc(C2=NOC3(C2)C[C@@H](C(N)=O)N(C(=O)C(c2ccccc2)c2ccccc2)C3)c1 (some centres not stated) | 15% | ? | -36% | ? | 18µM* | -20%
Clc1cc(Br)ccc1OCCCNCc1ccccc1 | ? | 7.1µM* | 2.8µM* | ? | -22% | -4%
O=C(/C=C/c1ccco1)Nc1ccc(Cl)c(S(=O)(=O)N2CCOCC2)c1 | -13% | 50µM* | ? | ? | ? | -17%
COc1ccc(CNc2ccc(N3CCOCC3)cc2)cc1 | -18% | · | ? | -11% | -25% | -16%
COc1nonc1NC(=O)CSc1nc2ccccc2[nH]1 | 3% | ? | -21%[11.4 µM] | 0% | -4% | 27µM*
CC(=O)Nc1ccc(Oc2cc(NC(C)=O)cc([N+](=O)[O-])c2)cc1 | ? | 2% | 18µM* | -14% | 16% | 7.5µM*
COc1ccc(OCc2ccc(-c3nc(C#N)c(NCc4ccc(F)cc4)o3)o2)cc1 | -12% | 4µM* | ? | ? | · | ·
O=C(Nc1ccccc1)c1cc2ccccc2o1 | 49% | 3%[59 µM] | 10% | 5% | -3% | 1%
CC(C)=CCC/C(C)=C/CNC(=O)C[C@H]1C[C@H](C(=O)N2CCOCC2)[C@@]2(C)c3[nH]c4cc(-c5ccco5)ccc4c3CCN2C1=O | ? | · | 40µM* | · | · | -4%
CSc1nc(N)c2ncn([C@H]3O[C@H](COP(=O)(O)OP(=O)(O)O)[C@@H](O)[C@@H]3O)c2n1 | · | · | · | · | -4% | ·
O=S(=O)(N/N=C1\CC(c2ccccc2)Oc2ccccc21)c1ccccc1 (configuration not stated) | 28% | 37%[0.501 µM] | -21% | -36%[57.1 µM] | 19% | -11%
Cc1ccc(S(=O)(=O)/N=C2/NC(=O)/C(=C\c3ccco3)S2)cc1 | 0% | 40µM* | -31% | -13% | 15% | ?
Cc1cc2cc(CNS(=O)(=O)c3ccc4ccccc4c3)ccc2n1C | -6% | ? | ? | ? | -24% | -13%
Cc1ccc(NC(=O)CC2SC(=O)N(c3ccccc3)C2=O)cc1 (configuration not stated) | 8% | ? | -21% | -6% | 20µM* | 6.7µM*
COc1ccc(-n2nc([N+](=O)[O-])c(=NCCc3ccc(OC)c(OC)c3)n2O)cc1 | -20% | ? | -32% | ? | 3% | -10%
SMILES | HP1b chromo inh | G9a block | JMJD2A Tudor | BAZ2B inh | Sfp PPTase inh | PLK1 PBD inh
Cc1ccccc1-n1nc2c(c1NC(=O)C1CC1)CS(=O)(=O)C2 | · | · | · | · | · | -6%
COc1cc(NC(=O)C(NC(=O)C2CCC(C)CC2)C(C)C)cc(OC)c1OC (configuration not stated) | 45% | 8%[59 µM] | -4% | -2% | · | ·
O=C(CN1CCN(c2ccccc2)CC1)Nc1ccc2c(c1)OCCO2 | 2% | -8% | -24% | -18% | 16% | -1%
COc1cccc(N(CC(=O)NCCSc2ccccn2)S(=O)(=O)c2ccccc2)c1 | 126% | -11% | -6% | -7% | 4% | -14%
CC1CC(=O)N(c2ccc(N(C)Cc3ccccc3)c([N+](=O)[O-])c2)C1=O (configuration not stated) | 8% | -48% | -10% | 11µM* | -28% | -1%
CCOc1cc(-c2n[nH]c(=S)n2Cc2ccccc2)ccc1OC(F)F | 13% | ? | -30% | -10% | · | -6%
Cc1nc2ccccc2n2c(O)c(CC(=O)O)cc12 | -20% | ? | ? | -17% | 10% | 24µM*
Cc1[nH]c(-c2ccco2)nc1C(=O)O | 1% | 20µM* | 10µM* | ? | 79µM* | -5%
CCCCN(C)c1ncnc2c1cnn2-c1cccc(Cl)c1 | 155% | 85%[59 µM] | 35% | 129% | · | ·
Cc1cccc(NC(=O)CSc2nc3c(c(=O)[nH]2)CN(Cc2ccc4c(c2)OCO4)CC3)c1C | 34% | -44%[59 µM] | 0% | -1% | · | ·
Cc1nnc(N2C(=O)C(=O)/C(=C(/O)c3ccc4c(c3)OCCO4)C2c2ccc(F)cc2)s1 (configuration not stated) | 80% | 45µM* | -18% | -25%[57.1 µM] | 2% | -28%
COc1cccc(NC(=O)CCN2C(=O)c3ccccc3Sc3ncccc32)c1 | 58% | -7%[59 µM] | -9% | -5%[57.1 µM] | 16% | -14%
c1cncc(CNc2nc(-c3cccnc3)nc3ccccc23)c1 | 44% | -7% | -5% | -13% | 13% | -2%
O=C(O)CCCCC1CCSS1 (configuration not stated) | 18% | 1.8µM* | -21% | 1µM* | -26% | -21%
Cc1ccc(S(=O)(=O)CCC(=O)Nc2nnc(-c3ccco3)o2)cc1 | 28% | 25µM* | 18µM* | ? | · | -5%
CC1CCC(NC(=O)c2ccc3snnc3c2)CC1 (configuration not stated) | 33% | 24% | 6% | 1% | 8% | -6%
COc1ccc(Nc2c(-c3ccccn3)nc3ccc(Cl)cn23)cc1 | 43% | 40%[59 µM] | ? | 1.6µM* | · | ·
O=C(O)CC(NCc1ccco1)C(=O)Nc1cccc(O)c1 (configuration not stated) | -3% | 50µM* | 3.2µM* | -37% | ? | -2%

Source: PubChem BioAssay (National Center for Advancing Translational Sciences (NCATS))
